Assay results reported in PubChem BioAssay AID1766 (National Center for Advancing Translational Sciences (NCATS), 2009).
The campaign covered roughly 290,000 compounds. Fewer than 10 were called active. Not shown: some 3% with an inconclusive outcome. Calls follow the shape of the dose curve; as a rule, active = well fitted curve in the direction sought with a large enough effect in the polarisation (not every such curve was filed as active); inconclusive = small, poorly fitted or top-dose-only effect, or effect the other way, or a change in a side signal; inactive = no such curve, though single readings can be large or run the other way; the % refers to the polarisation. Only a sample is shown.

assay: qHTS Assay for Inhibitors Targeting the Menin-MLL Interaction in MLL Related Leukemias: Competition With Fluorescein Labeled MLL-derived Peptide; conditions: Fluorescence polarization, fluorescein-MLL peptide displacement from menin; series mostly up to 61.4 µM; FP activity change: at the top concentration; also: % of control where 0% means no effect
Excerpt: qHTS Assay for Inhibitors Targeting the Menin-MLL Interaction in MLL Related Leukemias NIH Chemical Genomics Center [NCGC] NIH Molecular Libraries Probe Centers Network [MLPCN] MLPCN Grant: MH084875-01A1 Assay Submitter (PI): Jolanta Grembecka, Tomasz Cierpicki, University of Virginia Translocations of the MLL (Mixed Lineage Leukemia) gene are frequently found in human leukemias affecting both children and adults. Fusion of MLL to one of more than 60 genes results in generation of oncogenic proteins upregulating Hox genes, which are vital to blood cell development. Patients harboring fusion of the MLL gene suffer from aggressive leukemias and respond poorly to available therapies. All of the oncogenic fusion proteins have a preserved N-terminal fragment of MLL that has been identified to interact with menin. It has been recently discovered that association with menin is critical to the leukemogenic activity of the MLL fusion oncoproteins. Selective targeting of the menin-MLL interaction could provide an attractive therapeutic approach to develop novel drugs for MLL-related leukemias. Small molecules blocking the menin-MLL interaction should reverse the oncogenic potential of MLL fusion proteins. We have developed and optimized a fluorescence polarization-based assay for the identification of Menin-MLL inhibitors. The assay was run employing two different MLL-derived peptides. The present assay uses a 12 amino acid peptide labeled with fluorescein at its N-terminus. This peptide consists of the menin high affinity binding motif from MLL and is potently bound by menin. Another peptide with a mutated sequence, labeled with Texas Red, was used in parallel as a less stringent screen for inhibitors.
The Menin protein, the MLL-wild type (w.t.) derived peptide (N-terminal 12 amino acids), the MLL-derived peptide labeled with Texas Red and the MLL-w.t. peptide labeled with Fluorescein were kindly supplied by laboratory of Dr. Jolanta Grembecka, University of Virginia. All protein and peptide solutions were stored in single use aliquots at -80C. The Eu3+ Cyrptate-conjugated mouse monoclonal antibody anti-6 Histidine (Eu3+-AB) and the Streptavidin-XL665 conjugate (XL665) were purchased from Cisbio International (Bedford, MA). All antibody and XL665 conjugate solution stocks were stored in single use aliquots at -20C. The Buffer components for all assays were purchased from Sigma-Aldrich (St. Louis, MO) and Invitrogen (Carlsbad, CA). FP Assay Reagents: 1. FP reaction buffer: 50 mM Tris-HCl pH 7.5, 50 mM NaCl, 1mM DTT. Before use, 0.05% BSA is added. 2. Menin protein, MLL-w.t. labeled with fluorescein, MLL-mutant peptide labeled with texas red. Stored in singe use aliquots at -80C. 3. MLL-w.t. unlabeled peptide as positive control: 10 uM final in FP buffer. FP Assay Procedure: 1. Prepare Menin at 200 nM, MLL-w.t.-fluorescein at 25 nM, and MLL-mutant-texas red at 50 nM mixture in FP buffer. 2. Prepare Menin at 200 nM, MLL-w.t.-fluorescein at 25 nM, MLL-mutant-texas red at 50 nM, and 10 uM MLL-w.t. unlabeled mixture in FP buffer. 3. Prepare MLL-w.t.-fluorescein at 25 nM and MLL-mutant-texas red at 50 nM mixture in FP buffer. 3. Dispense 4 ul per well of reagent in step 1 in columns 2, 4 - 48 in a black 1536 well plate, dispense 4 ul per well of reagents from steps 2 and 3 in columns 1 and 3 respectively. Incubate plate at ambient for 15 minutes. 4. Transfer 23 nl per well of compound to plate and incubate at ambient for 1 hr. 5. Read fluorescence polarization for each label using the PerkinElmer Envision. Envision protocol for fluorescein: FITC FP Dual Enh Mirror, Excitation filter 480, Emission filter (1) P-pol 535, Emission filter (2) S-pol 535 Envision protocol for texas red: FP Dual Enh Mirror, Excitation filter 555, Emission filter (1) P-pol 632, Emission filter (2) S-pol 632

FP activity change, inactive:
CC(C)(C)c1ccc(Cn2nnc3c(=O)[nH]c(C4CCCN(C(=O)c5ccco5)C4)nc32)cc1 (configuration not stated) 2.29%
C/C=C/C=N/NC(=O)c1ccncc1 -2.94%
CCC(=O)Nc1nc(C)c(C(=O)Nc2cccc(Cl)c2)s1 -0.766%
COC(=O)c1ccc(CN2C(=O)NC(c3ccccc3)(c3ccccc3)C2=O)o1 -3.74%
O=C(Nc1nnc(-c2ccccc2F)s1)c1ccccc1F 0.841%
S=c1[nH]c(-c2cccs2)cn1-c1ccccc1 -10%
Cc1ccc(-c2csc(N3CCN(c4cc5c(cc4Cl)nc(-c4ccncc4)n5CCOCCO)CC3)n2)cc1 -0.208%
CCOc1ccc(-n2c(SCC(=O)OC)nc3sc4c(c3c2=O)CCN(C)C4)cc1 6.86%
COC(=O)c1ccc(Nc2ncnc3sccc23)cc1 3.91%
Cc1ccc(NC(=O)Nc2cccnc2)cc1 -1.76%
Cc1ccc(N(Cc2ccccc2O)C(=O)c2ccccc2F)cc1 -5.27%
Cc1ccccc1NC(=S)NC(=O)Cc1ccc(Cl)cc1 -2.56%
O=C(NCCCO)c1cc2c([nH]c3ccccc32)c(-c2ccc(F)cc2)n1 -0.599%
Cc1cc(CNC(=O)C2CCC(=O)N(CCc3ccc(Cl)cc3)C2)no1 (configuration not stated) 4.02%
O=C1CCC([N+](=O)[O-])C(c2ccccc2Br)N1 (configuration not stated) -0.866%
CSc1nnc2ccc(-c3ccc(C)cc3)nn12 3.46%
Cc1ccc(C(=O)c2coc3ccc(O)c(CN(C)C)c23)cc1 -0.231%
CC1(C(=O)NCCc2c[nH]c3ccccc23)C=CC2(CCCCC2)N1C(=O)c1ccccc1 (configuration not stated) 0.914%
Cc1ccc(O)c(NC(=O)c2cc(-c3ccco3)on2)c1 11%
Cc1ccccc1NC(=O)CCOc1ccccc1 0.005%
Cc1ccc(SCC(CC(C)C)N2CCN(CCc3ccccc3)CCC2=O)cc1 (configuration not stated) 4.19%
NS(=O)(=O)c1ccc(CCNC(=O)c2nc(CS(=O)(=O)c3ccc(Cl)cc3)no2)cc1 -0.948%
O=C1CCN(Cc2ccccc2)CCN1[C@H](CSc1ccccc1)c1ccccc1 0.158%
CS(=O)(=O)N(CC(=O)N1CCCCCC1)c1cccc(Cl)c1Cl -2.08%
COc1ccc(NC(=O)N2CCCC2C(=O)NCc2ccccc2Cl)cc1 (configuration not stated) -7.57%
O=C(NCCCN1CCOCC1)C1CCCN(S(=O)(=O)N2CCCCC2)C1 (configuration not stated) 0.555%
Cc1cc(F)ccc1N1CCC(N2CCN(C)C(CCO)C2)CC1 (configuration not stated) -7.47%
Cc1cccc(C(=O)OC(C)CN2CCCC2)c1 (configuration not stated) 5.39%
Cc1cn([C@H]2CC(F)[C@@H](CO)O2)c(=O)[nH]c1=O (some centres not stated) -4.2%
CN1C(=O)CN2CCc3ccccc3C2c2cc(Cl)ccc21 (configuration not stated) -5.51%
C=C1C(=CC=C2CCC[C@@]3(C)[C@@H]2CC[C@H]3[C@H](C)CCCC(C)C)C[C@@H](O)C[C@@H]1O 9.09%
COc1ccc(NC2CCCN(C(=O)c3ccncc3)C2)cc1 (configuration not stated) -4.31%
COc1cccc(OCc2cc(C(=O)N3CCN(C(=O)c4ccco4)CC3)no2)c1 6.94%
Cc1ccc(-c2nc(-c3ccncc3)no2)c(C)c1 -1.78%
CN(Cc1ccccc1)C(=O)c1ccc(COc2ccccc2)cc1 -7.59%
COc1cccc(NC(=O)C2C(c3ccccc3)C2(Cl)Cl)c1 (configuration not stated) -0.0582%
CN(CCO)c1ccc(/C=N/Nc2nncc3ccccc23)cc1 -4.23%
CC(C)c1ccc(NC(=O)Cn2ncc3ccccc32)cc1 -5.91%
COc1ccc(-c2n[nH]c(C)c2-c2ccccc2OC)c(O)c1 -3.47%
CN(CCc1ccccc1)c1ccc([N+](=O)[O-])cn1 -0.677%
CC(C)(C)OC(=O)NC(Cc1ccccc1)C(=O)NC(CSC1CCCCO1)C(=O)NN (configuration not stated) -3.74%
CN(CC(=O)Nc1ccc(Cl)cc1)C(=O)CNC(=O)c1ccc2ccccc2c1 -0.426%
O=C(CCN1CCCO1)N1CCCC(N2CCN(c3cccc(C(F)(F)F)c3)CC2)C1 (configuration not stated) 3.51%
C/C(=N\NC(=O)c1ccoc1C)c1ccccc1O -0.0656%
CC(=O)Nc1ccc(NC(=O)CC2CCCC2)cc1 8.07%
COc1cccc2cc(C(N)=O)/c(=N\NC(=O)c3ccccc3)oc12 3.41%
COc1ccc(OC)c(/C(C)=N\NC(=O)c2cc3cc(Cl)ccc3n2C)c1 4.34%
CCCC[C@]12Cc3cc(OC)c(OC)cc3C(O1)C1=C(CC3(CCCCC3)OC1=O)O2 0.345% [at 11.7 µM]
O=C(COc1ccc(S(=O)(=O)Nc2cccc(C(F)(F)F)c2)cc1)N1CCOCC1 3.89%
O=C(CSc1nnnn1C1CCCC1)N1CCCCC1 0.177%
C[C@@H]1CC[C@@]2(OC1)O[C@H]1C[C@H]3[C@@H]4CC=C5C[C@@H](O)[C@H](O)C[C@]5(C)C4CC[C@]3(C)[C@H]1[C@@H]2C (some centres not stated) -14.6%
COc1c(O)c2c(=O)cc(OC)c3c4c(OC)cc(=O)c5c(O)c(OC)c6c(c(c1C[C@@](C)(O)[C@H]6C(C)=O)c23)c54 -8.66%
COCCNc1cc(-c2ccccc2)nc2cc(-c3cccc(F)c3)nn12 2.42%
COc1ccc(OC)c(NC(=O)CN(C)CCOc2ccc(Br)cc2)c1 -13.1%
CC(C)(c1ccccc1)c1ccc(OCCN2CCCC2)cc1 -1.58%
CCN(CC)c1ccc(/C=N/NC(=O)CNC(=O)c2cccs2)cc1 2.38%
O=C(Cc1cccs1)NCc1cccc(C(F)(F)F)c1 -0.128%
Cc1cc(S(=O)(=O)NCc2ccccn2)c(Cl)cc1Cl -0.167%
COc1ccccc1CNS(=O)(=O)c1ccc2c(c1)NC(=O)CS2 -0.943%
COc1ccc(CNS(=O)(=O)c2ccc(NC(=O)N3CCCCC3)cc2)cc1 -0.428%
Oc1ccc(-c2cccc(-c3ccc(O)cc3)c2)cc1 0.0539%
CCCn1c(=O)c(C(=O)Nc2cc(C)ccn2)c(O)c2ccccc21 1.11%
Cc1cccc(C)c1NC(=O)NC1=CCCN1C 0.307%
O=C(Nc1ccc(F)cc1)c1ccc(S(=O)(=O)NCc2cccnc2)cc1 -2.58%
CC(C)NC(=O)COCc1cc(-c2ccc3c(c2)OCO3)on1 1.18%
COc1ccc(/C=N/Nc2nc(-c3ccc(C)cc3)c(C#N)c(=O)[nH]2)cc1 4.62%
COc1ccc(NCCc2ccccn2)cc1 7.39%
COc1cc(Cl)ccc1OCc1cc(C(=O)N(C)CCc2c(C)n[nH]c2C)no1 5.22%
CCCCn1c(-c2cccc(C)c2)nc2cc3[nH]c(=O)c(C(C)C)nc3cc21 -1.86%
CCOc1ccc(N(C(=O)c2snc(C(N)=O)c2N)C(C(=O)NCC2CCCO2)c2c[nH]c3ccccc23)cc1 (configuration not stated) 0.995%
O=C1OC2(CCCCC2)CC2=C1C1O[C@](c3ccsc3)(Cc3ccccc31)O2 6.24% [at 11.7 µM]
O=C(c1noc2c1CCCC2)N1CCc2ccccc2C1 4.17%
O=C(Nc1ccc(Br)cc1F)C1CC(=O)N(C2CCCCC2)C1 (configuration not stated) -3.69%
O=C(Nc1cccc(Br)c1)c1ccc2snnc2c1 1.58%
CCn1nnnc1SCC(=O)Nc1ccc(N(C)C)cc1 7.93%
CC(C)CN(CC(C)C)C(=O)CN1c2cccc3cccc(c23)S1(=O)=O -0.109%
Cc1c(C)n(Cc2ccc(Cl)cc2)c2ccc(C(=O)NCCCN3CCOCC3)cc12 -1.82%
COc1ccc(/C=C/c2noc(-c3ccccc3OC(C)=O)n2)cc1 -1.92%
COc1ccc(C)cc1Nc1n[n+](-c2ccccc2)c(-c2cccc(Cl)c2Cl)s1 -4.87%
CN(Cc1ccccc1)C(=O)C1CCCN(c2ncnc3c2nc2n3CCCCC2)C1 (configuration not stated) 7.84%
C[n+]1cc(-c2ccccc2)oc1-c1ccccc1 2.02%
CS(=O)(=O)Nc1ccccc1N=C(c1ccccc1)c1ccccc1 -3.8%
O=S1(=O)CCOC[C@H](CC2CCCCC2)N1Cc1ccc(F)cc1 3.27%
Cc1cc(C)n2nc(CNS(=O)(=O)c3c(F)c(F)c(F)c(F)c3F)nc2n1 -0.766%
Cc1ccc(-c2ncc(Cl)cc2-c2ccc(S(C)(=O)=O)cc2)cn1 -0.497%
CCc1ccccc1NC(=S)Nc1cc(OC)c(NC(=O)C(C)C)cc1OC 2.06%
CC(=O)Oc1ccc(-c2cccc(C(=O)N3CCCCC3)c2)cc1 -1.05%
O=P(O)(O)OC[C@H](O)CO 1.8%
CCOCCCNC(=O)C1(O)c2cc(Br)ccc2NC(=O)N1c1ccc(C)c(C)c1 (configuration not stated) -1.16%
COC(=O)C1(C)NC(c2ccc(F)cc2)C2C(=O)N(c3ccccc3)C(=O)C21 (configuration not stated) 1.25%
Cc1cccc(OCCC(=O)Nc2ccccc2C(N)=O)c1 11.1%
COc1ccc2c(C(=O)c3ccc(C)cc3)n(CCC(N)=O)[n+]([O-])c2c1 -1.07%
Cc1ccc(N2CCN(C(=O)c3cccs3)CC2)c(C)c1 -3.88%
c1ccc(-c2ccc(OCCN3CCOCC3)cc2)cc1 -3.06%
COc1ccc(N(CC(=O)NCCSCc2cccc(Cl)c2)S(C)(=O)=O)cc1 -0.4%
COc1ccc(C(=O)O/N=C(\N)c2ccccn2)cc1[N+](=O)[O-] 2.14%
NS(=O)(=O)c1ccc2nc(NC(=O)C3=COCCO3)sc2c1 -3.94%
COc1ccc(N2CCN(C(=O)c3cccs3)CC2)cc1 -2.7%
CS(=O)(=O)N1CCCC(C(=O)Nc2ccccc2C(F)(F)F)C1 (configuration not stated) -2.75%
O=C(Nc1nnc(C2=COCCO2)o1)c1ccc([N+](=O)[O-])s1 -4.17%
CC1CCN(CC(O)COc2ccc(C(=O)c3ccccc3)cc2)CC1 (configuration not stated) -3.11%
CC(C)(O)c1ccccc1CC[C@H](SCC1(CC(=O)O)CC1)c1cccc(/C=C/c2ccc3ccc(Cl)cc3n2)c1 -1.58%
CCOc1ccc(CN2CCC(n3nccc3NC(=O)C3CC3)CC2)cc1CO 0.299%
COc1cc(/C=C/C(=O)O)cc(S(=O)(=O)Nc2ccccc2C(=O)NCCc2ccccc2)c1OC 3.17%
Cc1cc(=O)[nH]c(Nc2cccc(Br)c2)n1 0.992%
CCCc1cc(C(=O)Nc2ccc(Cl)cn2)cs1 -1.52%
Cc1ccc(S(=O)(=O)NCC2CCC(C(=O)N3CCOCC3)CC2)cc1 (configuration not stated) -11.9%
